Inconclusive results are not listed. Entries that show only a call come without a potency. Active and inactive are the calls of the source. The call rests on the fitted dose curve; in most records, active means well fitted cell-killing curve with a large enough effect in the repeat runs; inconclusive means weak or mixed curves, or effect the other way; inactive means flat fitted curve, though single readings scatter.
Assay: qHTS assay to identify small molecule antagonists of the androgen receptor (AR) signaling pathway using the MDA cell line - cell viability counter screen (AID 743041; further: nearly all actives have a fitted effect of over 45% in size)
Details: MDA-kb2 viability, CellTiter-Fluor, 16 h, cells co-treated with R1881 androgen agonist; series mostly up to 70.3 µM
Excerpt: National Center for Advancing Translational Sciences [NCATS]
NIH Chemical Genomics Center [NCGC]
U.S. Environmental Protection Agency [EPA]
National Institutes of Environmental Health Sciences [NIEHS]
National Toxicology Program [NTP]
U.S. Food and Drug Administration [FDA]
Androgen receptor (AR), a nuclear hormone receptor, plays a critical role in AR-dependent prostate cancer and other androgen related diseases. Endocrine disrupting chemicals (EDCs) and their interactions with steroid hormone receptors like AR may cause disruption of normal endocrine function as well as interfere with metabolic homeostasis, reproduction, developmental and behavioral functions. To identify the compounds that inhibit AR signaling, MDA-kb2 AR-luc cell line (from ATCC, deposited by Wilson et al.) was used to screen the Tox21 10K compound library. MDA-kb2 AR-luc cell line is human breast carcinoma cell line that was stably transfected with a luciferase reporter gene under control of the MMTV promoter containing response elements for both androgen receptor (AR) and glucocorticoid receptor (GR). The cytotoxicity of the Tox21 compound library against the MDA-kb2 AR-luc cell line was tested in parallel by measuring the cell viability using CellTiter-Fluor assay (Promega, Madison, WI) in the same wells.
Tox21 Assay Protocol Summary:
MDA-kb2 AR-luc cells were dispensed at 3,000 cells/4 uL/well of culture medium into white wall/solid-bottom 1536-well plates using a Multidrop Combi (ThermoFisher Scientific, Waltham, MA) dispenser. After the assay plates were incubated at a 37C and 0% CO2 for 5 hr, 23 nL of compounds dissolved in DMSO, positive controls or DMSO only was transferred to the assay plate by a Pintool station (Kalypsys, San Diego, CA), followed by addition of 1 uL of agonist (R1881) in culture medium using a Bioraptr Flying Reagent Dispenser (FRD) workstation (Beckman Coulter, Indianapolis, IN, USA). The plates were incubated at a 37C and 0% CO2 for 16 h. After 15.5 h incubation, 1uL of CellTiter-Fluor reagent (Promega) was added using a Bioraptr FRD to each plate for measuring cytotoxicity. The fluorescence intensity was quantified on a ViewLux plate reader (PerkinElmer, Shelton, CT) following 30 min incubation at 37C and 0% CO2.
Potency means the concentration at half of the fitted maximal effect.

Row | SMILES | Potency
1 | COc1cc(N)c(Cl)cc1C(=O)NC1CCN(CCCOc2ccc(F)cc2)CC1OC (stereo not given) | inactive
2 | Oc1cccc(Nc2ccccc2)c1 | inactive
3 | CC[C@]1(O)C[C@H]2CN(CCc3c([nH]c4ccccc34)[C@@](C(=O)OC)(c3cc4c(cc3OC)N(C=O)[C@H]3[C@@](O)(C(=O)OC)[C@H](OC(C)=O)[C@]5(CC)C=CCN6CC[C@]43[C@@H]65)C2)C1 | inactive
4 | Brc1cc(Br)c(Oc2cc(Br)c(Br)cc2Br)cc1Br | inactive
5 | Cc1ccco1 | inactive
6 | CCCCCCCCC(CCCCCC)C(=O)O (stereo not given) | inactive
7 | C/C=C(/C(=C/C)c1ccc(O)cc1)c1ccc(O)cc1 | inactive
8 | COC(=O)CCS | inactive
9 | O=C(Cn1ccnc1[N+](=O)[O-])NCCO | inactive
10 | CC(C)COCC(CN(Cc1ccccc1)c1ccccc1)N1CCCC1 (stereo not given) | inactive
11 | C=Cc1ccc(S(=O)(=O)O)cc1 | inactive
12 | Cc1ccccc1N=C(N)Nc1ccccc1C | inactive
13 | CC(=O)c1ccc([N+](=O)[O-])cc1 | inactive
14 | CCC1CO1 (stereo not given) | inactive
15 | CN(C(=O)CN(CCO)CC(=O)N(C)C(C)(C)Cc1ccccc1)C(C)(C)Cc1ccccc1 | inactive
16 | CC1CC(C)C(=O)C1=O (stereo not given) | inactive
17 | CCC1NC(=O)c2cc(S(N)(=O)=O)c(Cl)cc2N1 (stereo not given) | inactive
18 | C[C@@H](O)[C@H]1C(=O)N2C(C(=O)O)=C([C@H]3CCCO3)S[C@H]12 | inactive
19 | O=c1[nH]ncc2ccccc12 | inactive
20 | CCn1cc(C(=O)O)c(=O)c2cc(F)c(N3CCNCC3)cc21 | inactive

Row | SMILES | Potency
21 | C[C@]12CC[C@@H]3c4ccc(O)cc4CC[C@H]3[C@@H]1CC[C@@H]2OC(=O)CCC1CCCC1 | inactive
22 | CCC(OCCCOC)OC(C)=O (stereo not given) | inactive
23 | CCCC(=O)C(=O)O | inactive
24 | CC(=O)Nc1cc(S(=O)(=O)O)cc2cc(S(=O)(=O)O)c(N=Nc3ccccc3)c(O)c12 | inactive
25 | O=[N+]([O-])c1ccc(Nc2ccc(Nc3ccccc3)c(S(=O)(=O)O)c2)c([N+](=O)[O-])c1 | inactive
26 | C=C1c2cccc(O)c2C(O)=C2C(=O)[C@]3(O)C(O)=C(C(N)=O)C(=O)[C@@H](N(C)C)[C@@H]3[C@@H](O)[C@H]12 | inactive
27 | C1COC1 | inactive
28 | CCCCCC[C@@H](O)C/C=C\CCCCCCCC(=O)OCC(O)CO (stereo not given in full) | inactive
29 | C[C@]1(Cn2ccnn2)[C@H](C(=O)O)N2C(=O)C[C@H]2S1(=O)=O | inactive
30 | CC(CO)CO | inactive
31 | c1ccc(C[n+]2cccc3ccccc32)cc1 | 61.1 µM (active)
32 | CC=C(Cl)Cl | inactive
33 | CO[C@]1(NC(=O)CSC(F)F)C(=O)N2C(C(=O)O)=C(CSc3nnnn3CCO)CO[C@H]21 | inactive
34 | CC/C=C1/OC(=O)c2ccccc21 | inactive
35 | CC(C)c1nc(CN(C)C(=O)N[C@H](C(=O)N[C@@H](Cc2ccccc2)C[C@H](O)[C@H](Cc2ccccc2)NC(=O)OCc2cncs2)C(C)C)cs1 | inactive
36 | C(=C\c1ccccc1)/c1ccccc1 | inactive
37 | CC(=O)Nc1ccc(C)cc1C | inactive
38 | C=C1CCC2CC1C2(C)C (stereo not given) | inactive
39 | O=C(Nc1cccc2c(=O)cc(-c3nn[nH]n3)oc12)c1ccc(OCCCCc2ccccc2)cc1 | inactive
40 | CCOC(=O)C1=C(C)NC(C)=C(C(=O)OC)C1c1cccc(Cl)c1Cl (stereo not given) | inactive

From PubChem BioAssay (Tox21)
